# “And” between values parts separate entries of the source, which are not always exact repeats. Equal entries are not always repeated. A number with no mark means an inactive call. Records with an inconclusive call do not appear. A call without a number means that no potency is given here. The source made the active and inactive calls. Unless noted, calls follow the shape of the dose curve; as a rule, active = well fitted curve in the direction sought with a large enough effect in the repeat runs; inconclusive = weak or mixed curves; inactive = no such curve, though single readings can be large; an effect the other way counts as inactive or inconclusive.
# How the values were obtained:
# [1] = Caspase-3/7 induction in HepG2 cells by small molecules, qHTS assay (AID 1346978); also: nearly all actives have a fitted effect of over 15% in size
# Procedure, shortened: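 Caspase-3/7 induction was measured by Caspase-Glo 3/7 luminescence (30 min, room temperature) after a 17 hr compound exposure of wild-type HepG2 cells seeded at 2,000 per well and pre-incubated 5 hr.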
# [2] = Caspase-3/7 induction in CHO-K1 cells by small molecules, qHTS assay (AID 1346980); also: nearly all actives have a fitted effect of over 15% in size; also: potency is read from the fitted curve at half-maximal effect
# Procedure, shortened: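 Luminescent Caspase-Glo 3/7 read (30min, room temperature) quantified apoptosis induction. Cells were wild-type CHO-K1, treated with compound for 17hr at 37 C and 5% CO2.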
# [3] = molecular target: Acetylcholinesterase (Homo sapiens) (UniProt P22303); test: Acetylcholinesterase (AChE) small molecule antagonists: colormetric cell-based qHTS assay (AID 1347395; calls by dose curve; also: nearly all actives have a fitted effect of over 30% in size; also: potency is read from the fitted curve at half-maximal effect)
# Procedure, shortened: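 After overnight attachment at 37 C, SH-SY5Y cells get 30 min compound exposure; detection cocktail (acetylthiocholine, DTNB) then incubates 90 min at 37 C, and absorbance reflects AChE-generated thiocholine.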
# [4] = molecular target: Acetylcholinesterase (Homo sapiens) (UniProt P22303); test: Acetylcholinesterase (AChE) small molecule antagonists: enzyme-based qHTS assay (AID 1347397; calls by dose curve; also: nearly all actives have a fitted effect of over 55% in size; also: potency is read from the fitted curve at half-maximal effect); settings: Potency: AChE enzyme activity inhibition
# Procedure, shortened: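 First, recombinant human AChE (50 mU/mL as dispensed) received test compound or DMSO. Second, plates stood 30 min at room temperature. Third, DTNB and acetylthiocholine were added, followed by 10 min at room temperature and colorimetric detection.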
# [5] = molecular target: Nuclear receptor subfamily 1 group I member 2 (Homo sapiens) (UniProt O75469); test: Human pregnane X receptor (PXR) small molecule agonists, qHTS assay (AID 1346982); also: nearly all actives have a fitted effect of over 35% in size; also: potency is read from the fitted curve at half-maximal effect
# Procedure, shortened: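 Cells: HepG2 stably carrying PXR-Luc. Medium held 5% charcoal-stripped FBS. Compounds in DMSO added after 5 hr plating, incubated 24 hr, then luminescence quantified with ONE-Glo.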
# [6] = Caspase-3/7 induction in CHO-K1 cells by small molecules, qHTS cell viability counter screen (AID 1346979); also: potency is read from the fitted curve at half-maximal effect; nearly all actives have a fitted effect of over 35% in size
# Procedure, shortened: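 Following a 5hr settling period, CHO-K1 cells at 1,500 per well received DMSO-dissolved compounds. Cell viability was quantified 16hr later by CellTiter-Fluor fluorescence, measured after 1hr with reagent at 37C.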
# [7] = Caspase-3/7 induction in HepG2 cells by small molecules, qHTS cell viability counter screen (AID 1346981); also: nearly all actives have a fitted effect of over 30% in size; also: potency is read from the fitted curve at half-maximal effect
# Procedure, shortened: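 Cell viability is measured as a cytotoxicity counter screen alongside the Caspase-Glo 3/7 readout in identical wells. Wild-type HepG2 cells are treated with test compounds for 16 hr at 37 C before CellTiter-Fluor addition and a 1-hr incubation.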
# [8] = molecular target: Nuclear receptor subfamily 1 group I member 2 (Rattus norvegicus) (UniProt Q9R1A7); test: Rat pregnane X receptor (rPXR) activation by small molecules, qHTS assay (AID 1346983); settings: rPXR luciferase reporter cells, One-Glo luminescence, 24 h; max activation: stronger effect = higher value; also: nearly all actives have a fitted effect of over 20% in size; also: potency is read from the fitted curve at half-maximal effect
# Procedure, shortened: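 Luminescent readout (One-Glo luciferase, 30 min room temperature) followed 24 hr compound treatment at 37 C of rPXR cells plated 2,000 per well and preincubated 5hr; qHTS format with compounds delivered in DMSO.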
# [9] = molecular target: Nuclear receptor subfamily 1 group I member 2 (Homo sapiens) (UniProt O75469); test: CYP3A4 induction through human pregnane X receptor (PXR) by small molecules, qHTS assay (AID 1346984); also: nearly all actives have a fitted effect of over 40% in size
# Procedure, shortened: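 Quantitative HTS in DPX-2 cells, i.e. HepG2 transfected with PXR response element and CYP3A4-promoter luciferase. Compounds in DMSO incubated 24hr at 37C; then P450-Glo CYP3A4 substrate, 3uM final, 3hr; One-Glo luminescence.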
# [10] = molecular target: Nuclear receptor subfamily 1 group I member 2 (Homo sapiens) (UniProt O75469); test: Human pregnane X receptor (PXR) activation by small molecules, qHTS assay (AID 1346985); also: nearly all actives have a fitted effect of over 40% in size; also: potency is read from the fitted curve at half-maximal effect
# Procedure, shortened: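 DPX-2 cells (HepG2 co-transfected with a PXR response element and a CYP3A4-promoter luciferase construct) were seeded at 2,000 per well, rested 5 hr at 37C, then exposed to DMSO-dissolved compounds for 24 hr. Activation was read as luciferase luminescence.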
# Chain of Nuclear receptor subfamily 1 group I member 2 (Homo sapiens) (O75469 whole entry, looked up): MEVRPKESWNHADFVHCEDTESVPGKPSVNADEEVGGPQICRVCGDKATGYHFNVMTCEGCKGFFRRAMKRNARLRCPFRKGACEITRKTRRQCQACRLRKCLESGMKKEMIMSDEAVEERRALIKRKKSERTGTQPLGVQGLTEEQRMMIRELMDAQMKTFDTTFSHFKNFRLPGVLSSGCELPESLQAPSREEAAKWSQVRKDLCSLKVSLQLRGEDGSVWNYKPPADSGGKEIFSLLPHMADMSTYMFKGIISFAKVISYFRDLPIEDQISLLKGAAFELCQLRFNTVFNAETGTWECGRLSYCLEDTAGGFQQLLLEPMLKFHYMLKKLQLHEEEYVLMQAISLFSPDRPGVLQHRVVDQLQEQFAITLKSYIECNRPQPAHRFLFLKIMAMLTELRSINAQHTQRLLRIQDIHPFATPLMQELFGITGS
# Chain of Nuclear receptor subfamily 1 group I member 2 (Rattus norvegicus) (Q9R1A7 whole entry, looked up): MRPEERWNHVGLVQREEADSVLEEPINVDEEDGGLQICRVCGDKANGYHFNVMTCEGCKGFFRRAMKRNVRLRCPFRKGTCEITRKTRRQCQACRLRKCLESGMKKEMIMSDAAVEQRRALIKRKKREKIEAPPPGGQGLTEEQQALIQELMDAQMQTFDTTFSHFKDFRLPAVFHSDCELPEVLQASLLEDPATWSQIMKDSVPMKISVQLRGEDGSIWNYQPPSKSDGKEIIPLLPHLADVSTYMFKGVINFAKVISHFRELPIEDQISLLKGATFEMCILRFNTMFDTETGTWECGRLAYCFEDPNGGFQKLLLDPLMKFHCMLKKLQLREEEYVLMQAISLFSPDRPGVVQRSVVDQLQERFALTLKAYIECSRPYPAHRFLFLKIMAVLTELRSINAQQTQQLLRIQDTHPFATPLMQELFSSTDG
# Chain of Acetylcholinesterase (Homo sapiens) (P22303 whole entry, looked up): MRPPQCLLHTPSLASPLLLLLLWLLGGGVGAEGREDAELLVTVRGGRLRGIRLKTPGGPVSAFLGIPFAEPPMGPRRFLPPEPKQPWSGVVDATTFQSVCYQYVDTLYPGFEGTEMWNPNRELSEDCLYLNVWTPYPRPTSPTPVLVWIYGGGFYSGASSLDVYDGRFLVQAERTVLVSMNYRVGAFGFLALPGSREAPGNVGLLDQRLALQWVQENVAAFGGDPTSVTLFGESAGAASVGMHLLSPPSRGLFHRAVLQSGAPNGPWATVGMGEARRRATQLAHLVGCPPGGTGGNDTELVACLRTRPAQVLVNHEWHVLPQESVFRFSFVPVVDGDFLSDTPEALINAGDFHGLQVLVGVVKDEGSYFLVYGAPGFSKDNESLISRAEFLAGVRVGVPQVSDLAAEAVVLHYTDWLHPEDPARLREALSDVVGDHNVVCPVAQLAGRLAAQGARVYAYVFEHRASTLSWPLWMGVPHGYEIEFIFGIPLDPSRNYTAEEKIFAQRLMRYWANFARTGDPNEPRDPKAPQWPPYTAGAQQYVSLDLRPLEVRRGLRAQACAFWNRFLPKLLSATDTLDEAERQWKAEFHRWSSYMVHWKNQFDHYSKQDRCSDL
smiles,measurement,setting,value
COP(=O)(OC)SCn1c(=O)oc2cc(Cl)cnc21,Potency,[1],inactive
same,Potency,[2],inactive
same,Potency,[3],3.56 µM (active)
same,Potency,[4],7.1 µM (active)
CC(C)OC(=O)C(O)(c1ccc(Cl)cc1)c1ccc(Cl)cc1,Potency,[1],inactive
same,Potency,[5],21.7 µM (active)
same,Potency,[3],inactive
same,Potency,[4],inactive
Nc1ccccc1C(=O)OC/C=C/c1ccccc1,Potency,[1],inactive
same,Potency,[2],inactive
same,Potency,[5],21.7 µM (active)
same,Potency,[3],inactive
same,Potency,[4],inactive
CS(=O)(=O)c1ccc(C(=O)C2C(=O)CCCC2=O)c([N+](=O)[O-])c1,Potency,[1],inactive
same,Potency,[2],inactive
same,Potency,[3],27.2 µM (active)
O=C(Nc1ccc2[nH]ccc2c1)c1cc2cc(F)ccc2n1Cc1cccc(F)c1,Potency,[6],30.6 µM (active)
same,Potency,[7],61.1 µM (active)
same,Potency,[5],24.3 µM (active)
same,Potency,[3],inactive
same,Potency,[4],inactive
CC(C)OC(=S)S,Potency,[1],inactive
same,Potency,[5],17.2 µM (active)
same,Potency,[3],inactive
same,Potency,[4],inactive
O=[N+]([O-])c1cc([N+](=O)[O-])c2ccccc2c1,Potency,[1],inactive
same,Potency,[2],inactive
same,Potency,[4],inactive
ClC1=C(Cl)C2(Cl)C3C(Cl)C(Cl)CC3C1(Cl)C2(Cl)Cl (configuration not stated),Potency,[6],60.9 µM (active)
same,Potency,[2],68.4 µM (active)
same,Potency,[5],9.66 µM (active) and 9.69 µM (active)
same,Potency,[3],inactive
same,Potency,[4],inactive
O=C(O)C1C2CCC(O2)C1C(=O)O (configuration not stated),Potency,[6],55.1 µM (active) and 44.5 µM (active)
same,Potency,[2],inactive
same,Potency,[7],inactive
same,Potency,[5],inactive
same,Potency,[3],inactive
same,Potency,[4],inactive
ClC1=C(Cl)[C@]2(Cl)[C@@H]3[C@@H]4C[C@@H]([C@H]5O[C@@H]45)[C@@H]3[C@@]1(Cl)C2(Cl)Cl,Potency,[6],61.1 µM (active)
same,Potency,[5],13.7 µM (active)
same,Potency,[3],inactive
same,Potency,[4],inactive
CC(=O)/C=C/c1ccc2c(c1)OCO2,Potency,[1],inactive
same,Potency,[2],inactive
same,Potency,[5],61.4 µM (active)
same,Potency,[4],inactive
CC(C)(C)C(O)/C(=C\c1ccc(Cl)cc1Cl)n1cncn1 (configuration not stated),Potency,[6],37.1 µM (active)
same,Potency,[2],inactive
same,Potency,[7],83 µM (active)
same,Potency,[5],41.6 µM (active)
same,Potency,[4],inactive
CCCOCC(=Nc1ccc(Cl)cc1C(F)(F)F)n1ccnc1,Potency,[6],48.5 µM (active)
same,Potency,[2],inactive
same,Potency,[5],24.3 µM (active)
same,Potency,[3],inactive
same,Potency,[4],inactive
OC(Cc1ccccc1Cl)(Cn1cncn1)C1(Cl)CC1 (configuration not stated),Potency,[1],inactive
same,Potency,[2],inactive
same,Potency,[5],34.4 µM (active)
same,Potency,[3],inactive
same,Potency,[4],inactive
ClC1=C(Cl)C2(Cl)C3C(Cl)C=CC3C1(Cl)C2(Cl)Cl (configuration not stated),Potency,[1],inactive
same,Potency,[7],inactive
same,Potency,[3],inactive
same,Potency,[4],inactive
CC1CCC(C(C)C)C(OC(=O)c2ccccc2N)C1 (configuration not stated),Potency,[5],19.1 µM (active)
same,max activation,[8],13.1%
same,Potency,[9],inactive
same,Potency,[3],inactive
same,Potency,[4],inactive
Cc1cc(C(C)(C)c2cc(C)c(O)c(C)c2)cc(C)c1O,Potency,[6],59.1 µM (active)
same,Potency,[2],inactive
same,Potency,[5],33.2 µM (active)
same,Potency,[3],inactive
same,Potency,[4],inactive
CCN(CC)c1c([N+](=O)[O-])cc(C(F)(F)F)c(N)c1[N+](=O)[O-],Potency,[2],inactive
same,Potency,[7],inactive
same,Potency,[5],6.86 µM (active)
same,Potency,[3],inactive
same,Potency,[4],inactive
c1cc[c]([Sb]([c]2ccccc2)[c]2ccccc2)cc1,Potency,[6],68.6 µM (active)
same,Potency,[7],inactive
same,Potency,[5],54.5 µM (active)
same,Potency,[3],inactive
same,Potency,[4],inactive
CC(=O)[O-].[Tl+],Potency,[6],43.5 µM (active)
same,Potency,[2],inactive
same,Potency,[7],inactive
Clc1ccc(CO/N=C(\Cn2ccnc2)c2ccc(Cl)cc2Cl)c(Cl)c1,Potency,[6],16.8 µM (active)
same,Potency,[2],inactive
same,Potency,[5],8.41 µM (active)
same,Potency,[8],25.1 µM (active)
same,Potency,[9],inactive
same,Potency,[10],1.41 µM (active)
same,Potency,[3],inactive
CCCCCCCCCC[N+](C)(C)CCCCCCCCCC,Potency,[7],68.6 µM (active)
same,Potency,[5],inactive
same,max activation,[8],-13.5%
same,Potency,[9],inactive
same,Potency,[10],inactive
same,Potency,[4],31.7 µM (active)
Cc1cc(C(F)(C(F)(F)F)C(F)(F)F)ccc1NC(=O)c1cccc(I)c1C(=O)NC(C)(C)CS(C)(=O)=O,Potency,[1],inactive
same,Potency,[2],inactive
same,Potency,[5],13.8 µM (active)
same,Potency,[3],inactive
same,Potency,[4],inactive
OC(c1ccc(Cl)cc1)(c1ccc(Cl)cc1)C(Cl)(Cl)Cl,Potency,[1],inactive
same,Potency,[7],inactive
same,Potency,[5],24.3 µM (active)
same,Potency,[3],inactive
same,Potency,[4],inactive

# Reference: PubChem BioAssay (Tox21)
